# An excerpt weighted towards active compounds, which were near 2.3% of everything screened.
# C diff growth: blocks growth of Clostridium difficile; Clostridium difficile clinical isolate growth, OD600, 24 h; stronger effect = lower value; growth activity, negative = inhibition, % at 16 µg/mL (by protocol); 86,000 tested, 0.25% active; AID 1259249;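 active means mean growth activity at or below -80% and every replicate also at or below -80%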
# Pf Dd2 growth: inhibitors of Plasmodium falciparum Dd2 growth | P. falciparum Dd2 growth, SYBR Green, 72 h; stronger effect = lower value | activity change, % at 10 µM | 94,000 tested, 2.3% active | AID 1159554; in the data active means activity change below about -80%
# A number is an active result; i = inactive; ? = inconclusive; nt = no result given; ! = not confirmed by another sample.
SMILES,C diff growth,Pf Dd2 growth
CO[C@H]1CN(C)C(=O)c2ccc(NC(=O)NC(C)C)cc2OC[C@H](C)N(Cc2ccccc2)C[C@H]1C,nt,i
COc1ccc(S(=O)(=O)N(C)C[C@@H]2Oc3ccc(NC(=O)CCCCCC(=O)Nc4ccccc4N)cc3C(=O)N([C@@H](C)CO)C[C@H]2C)cc1,i,i
COc1ccc2c3c(n(C)c2c1)[C@H](CO)N(C(=O)C1CCCC1)CC31CN(C(=O)CN(C)C)C1,nt,i
C[C@H](CO)N1C[C@H](C)[C@@H](CN(C)C(=O)Cc2cccnc2)Oc2ncc(C#CCN(C)C)cc2C1=O,i,i
N#C[C@@H]1[C@H](c2ccccc2-c2ccccc2)[C@@H](CO)N1C(=O)Cc1ccccc1,i,i
CCCNC(=O)C[C@H]1C[C@@H]2c3cc(NC(=O)Nc4ccc(F)cc4)ccc3O[C@@H]2[C@H](CO)O1,i,i
CC(C)NC(=O)Nc1ccc2c(c1)C(=O)N([C@H](C)CO)C[C@H](C)[C@H](CN(C)Cc1ccc(Cl)c(Cl)c1)O2,i,i
Cc1ccc(S(=O)(=O)Nc2ccc3c(c2)C(=O)N([C@H](C)CO)C[C@@H](C)[C@@H](CN(C)S(=O)(=O)c2ccc(Cl)cc2)OCCCC[C@@H](C)O3)cc1,i,-85
COc1ccc(NC(=O)N2CCCCN3[C@H](CO)[C@H](c4ccc(C#Cc5ccccn5)cc4)[C@@H]3C2)cc1,i,?
C[C@H](CO)N1C[C@H](C)[C@@H](CN(C)Cc2ccc(Oc3ccccc3)cc2)Oc2ccc(NC(=O)Cc3cn(C)c4ccccc34)cc2C1=O,i,-84.3
O=C(C[C@H]1CC[C@H]2[C@@H](COC[C@@H](O)CN2C(=O)Nc2ccc(Cl)c(Cl)c2)O1)NCc1ccc(Cl)cc1,i,i
CCC(=O)Nc1ccc2c(c1)OC[C@H](C)N(Cc1ccccn1)C[C@@H](C)[C@@H](OC)CN(C)C2=O,nt,i
COc1ccccc1CN1CC2(C1)[C@H](c1ccccc1)[C@@H](CO)N2Cc1ccccc1,i,-90
COc1ccc(NC(=O)N(C)C[C@@H]2Oc3c(NC(=O)c4cc(C)nn4C)cccc3C(=O)N([C@@H](C)CO)C[C@@H]2C)cc1,i,i
Cc1ccc(-c2ccc3c(c2)O[C@@H](CN(C)Cc2ccncc2)[C@H](C)CN([C@H](C)CO)S3(=O)=O)cc1,i,-84
COc1cccc(NC(=O)N(C)C[C@H]2Oc3cc(C#Cc4ccc(F)cc4)ccc3S(=O)(=O)N([C@@H](C)CO)C[C@@H]2C)c1,i,i
COc1ccccc1-c1ccc([C@H]2[C@H](CO)N3CCCCN(C(=O)c4ccncc4)C[C@@H]23)cc1,i,i
O=C(NCc1ccccc1)[C@H]1[C@H](CO)[C@H]2Cn3c(cccc3=O)[C@H]2N1C(=O)C1CC1,i,i
COc1ccc(S(=O)(=O)N[C@@H]2CC[C@H](CCn3cc(-c4ccccc4F)nn3)O[C@@H]2CO)cc1,i,-92
COc1cccc(-c2ccc3c(c2)[C@H]2[C@H](CCN2Cc2ccccc2OC)[C@H](CO)N3)c1,-91,i
C[C@@H]1CN([C@@H](C)CO)C(=O)c2cc(NC(=O)Nc3cccc4ccccc34)ccc2O[C@@H](C)CCCCO[C@@H]1CN(C)C,i,-87
C[C@@H]1CN([C@@H](C)CO)C(=O)c2cc(NC(=O)Nc3cccc4ccccc34)ccc2O[C@H]1CN(C)Cc1ccc(C(=O)O)cc1,i,i
CO[C@H]1CN(C)C(=O)c2ccc(NC(=O)Nc3ccc(C(F)(F)F)cc3)cc2OC[C@H](C)NC[C@H]1C,nt,-90
N#Cc1ccc(-c2ccc(C3[C@@H]4CN(C(=O)C5CCC5)C[C@H]3N4)cc2)cc1 (stereo partly specified),i,-91!
C[C@H]1CN([C@@H](C)CO)C(=O)Cc2cc(NC(=O)NC3CCCCC3)ccc2O[C@@H]1CN(C)S(=O)(=O)c1ccc(Cl)cc1,i,i
SMILES,C diff growth,Pf Dd2 growth
C/C=C/c1ccc([C@H]2[C@H](CO)N(c3nc(CC)cs3)[C@H]2CNC(C)C)cc1,i,-80.7
C[C@H]1CN([C@@H](C)CO)S(=O)(=O)c2ccc(C#CC3(O)CCCC3)cc2O[C@H]1CN(C)C(=O)c1ccccc1,i,i
C[C@H](CO)N1C[C@H](C)[C@H](CN(C)Cc2ccc(Cl)c(Cl)c2)OCCCC[C@H](C)Oc2ccc(NC(=O)c3ccccc3)cc2C1=O,i,i
CCCN(C)C[C@@H]1OCCCC[C@H](C)Oc2ccc(NC(=O)C3CCCCC3)cc2C(=O)N([C@@H](C)CO)C[C@@H]1C,i,-83
C[C@@H]1CN([C@@H](C)CO)C(=O)c2cc(NC(=O)Cc3cn(C)c4ccccc34)ccc2O[C@@H]1CN(C)Cc1ccc(C(=O)Nc2ccccc2N)cc1,nt,i
CN1CCN(C(=O)C[C@H]2CC[C@@H]3[C@H](COC[C@H](O)CN3C(=O)Nc3ccc(F)cc3)O2)CC1,i,i
C[C@@H]1CN([C@H](C)CO)C(=O)c2cc(NS(=O)(=O)c3cn(C)cn3)ccc2O[C@@H](C)CCCCO[C@@H]1CN(C)C(=O)CCCN(C)C,i,i
COc1cccc(C(=O)Nc2ccc3c(c2)C(=O)N(C)C[C@@H](OC)[C@@H](C)CN(CC2CC2)[C@H](C)CO3)c1,nt,i

# Source: PubChem BioAssay (Broad Institute)
